Compound activity as filed in PubChem.
ClpP mod: qHTS Assay for Activators of ClpP; ATP-dependent Clp protease proteolytic subunit (Bacillus subtilis (strain 168)), P80244; hit rate 1.9% among 340,000; AID 651965, 2013; purified B. subtilis ClpP, FRET peptide cleavage, 20 min; Potency, µM (doses to about 57.5 µM); active = well fitted falling curve with a large enough effect; inconclusive = small, poorly fitted or top-dose-only effect; inactive = no such curve, though single readings can be large or run the other way; note: the source files actives as falling curves though it sought activators and does not explain the sign; nearly all actives have a fitted effect of over 65% in size
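Buffer: 100 mM Tris/HCl pH8, 100 mM KCl, 0.05% low protease BSA, 2.5% glycerol, 0.01% Tween-20. ClpP 10 microg/mL final; 20 min RT; delta FRET normalized to ADEP and DMSO controls.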
TDP1 inh: inhibitors of human tyrosyl-DNA phosphodiesterase TDP1 | Potency, µM (top dose mostly 130 µM), hits mostly inhibitors | Q9NUW8 | hit rate 0.28% among 350,000 | AID 485290 | recombinant TDP1, AlphaScreen DNA substrate cleavage; active = well fitted curve in the direction sought with a large enough effect; inconclusive = small, poorly fitted or top-dose-only effect, or another doubt; inactive = no such curve, though single readings can be large; an effect the other way counts as inactive or inconclusive; note: nearly all actives have a fitted effect of over 40% in size
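AlphaScreen read-out: signal falls as enzyme removes the 3' tyrosine-FITC from a 5'-biotinylated DNA oligo (15 nM, 5 min, RT). Enzyme was E. coli-made recombinant Tdp1 at 1 nM, exposed to compound for 15 min beforehand; beads 10 ug/ml, 10 min.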
PTAP TSG101 blk: blocks PTAP/TSG101 interaction to inhibit HIV-1 budding; 340,000 tested, under 10 active; Fluorescence polarization, FITC-PTAP peptide / Tsg101 binding; Q99816; Potency, µM (highest dose often 115 µM), usual class: inhibitors; active = well fitted inhibition curve with a large enough effect in the main read-out, with a control signal flat, not every such curve was filed as active; inconclusive = small, poorly fitted or top-dose-only effect, or effect the other way, or a change in a side signal; inactive = no such curve, though single readings can be large or run the other way
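Fluorescence anisotropy tracks displacement of a FITC-tagged PTAP peptide (50 nM) from the Tsg101 binding domain (10 uM), following a 20 min room-temperature incubation at pH 7.5.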
Rango release inh: prevents RanGTP from dissociating the Rango-importin beta complex. Biochemical FRET Rango-importin beta, RanGTP-induced dissociation. Potency, µM (doses to about 46.1 µM). hit rate 0.071% among 340,000. AID 540253; note: nearly all actives have a fitted effect of over 45% in size
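FRET read at 45 min, room temperature: inhibitors block the CFP/YFP signal rise when RanGTP (0.6 uM Ran, 2 mM GTP, 0.2 uM RCC1) frees Rango (0.1 uM) from importin beta (0.25 uM). Pre-read after 5 min compound exposure flags interference.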
Rango-impB inh: inhibitors of Rango-importin beta complex formation; Q14974; hit rate 0.031% among 340,000; Potency, µM (doses to about 92.2 µM); Rango CFP/YFP FRET sensor + importin beta, 45 min; AID 540263; note: nearly all actives have a fitted effect of over 15% in size
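FRET biosensor Rango (snurportin 1 IBB between N-terminal EYFP and C-terminal Cerulean), 50 nM in PBS/1 mM DTT/0.02% Tween-20/0.1% BSA, preincubated 5 min RT with compound; 0.125 microM importin beta added, 45 min RT, CFP/YFP FRET ratio read.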
ALOX12 inh: inhibitors of human 12S-lipoxygenase ALOX12. P18054. purified 12hLO, xylenol orange hydroperoxide absorbance. Potency, µM (titrated, usually from 108 µM), usual class: inhibitors. hit rate 1.1% among 580,000; active = well fitted curve in the direction sought with a large enough effect; inconclusive = small, poorly fitted or top-dose-only effect, or another doubt; inactive = no such curve, though single readings can be large; an effect the other way counts as inactive or inconclusive
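Purified human 12hLO (150 nM final) in 25 mM Hepes, 0.01% Triton X-100, pH 7.0 was preincubated 15 min at room temperature with compound. Then 40 uM arachidonic acid was added, 30 min. Hydroperoxide was read by Fe-XO absorbance ratio 573/405 nm.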
Each line names hits and unclear results; the compound was inactive in the other large screens. Sampled rows, rich in hits. Any-hit rate of the full collection: about 2.4%. Unless noted, calls come from the whole dose curve.

O=C(CN1C(=O)/C(=C/c2ccco2)SC1=S)Nc1ccc(C(=O)O)c(O)c1	Rango-impB inh inconclusive, ALOX12 inh 28µM (no result: TDP1 inh)
O=C(NCc1cccnc1)C1CN(S(=O)(=O)c2ccccc2)CC12CCCCC2 (stereo not drawn)	none (no result: ClpP mod, TDP1 inh, PTAP TSG101 blk, Rango release inh, Rango-impB inh)
Cc1ccn2c(NC3CCCCC3)c(-c3cccc(SC4CCCCC4)c3)nc2c1	ClpP mod inconclusive, ALOX12 inh inconclusive
COc1ccc(C(=O)N2CC[C@H](c3nc4ccccc4n3C)C2)cc1OC	none (no result: ClpP mod, TDP1 inh, PTAP TSG101 blk, Rango release inh, Rango-impB inh)
CC(CS(=O)(=O)c1ccc2c(c1)NC(=O)CS2)C(=O)NCc1ccccc1Cl (stereo not drawn)	TDP1 inh 8.9µM, Rango-impB inh inconclusive
O=c1n(-c2ccc(C(F)(F)F)cc2)nc2n1CCN(S(=O)(=O)c1cccs1)C2	none (no result: ClpP mod, TDP1 inh, PTAP TSG101 blk, Rango release inh, Rango-impB inh)
CCc1cc2c3c(c(=O)oc2cc1OC(C)C(=O)O)CCCC3 (stereo not drawn)	none (no result: TDP1 inh)
Cc1ccc(-c2cc(C(=O)Nc3ccc(C#N)cc3)c3ccccc3n2)o1	ALOX12 inh 13µM (no result: ClpP mod, TDP1 inh, PTAP TSG101 blk, Rango release inh, Rango-impB inh)
COC(=O)c1ccc2nc(Nc3nc4c(F)cc(F)cc4s3)sc2c1	ClpP mod 32µM, Rango release inh inconclusive, Rango-impB inh inconclusive
CN1CCCCCCN(C(=O)C2(c3ccccc3)CC2)[C@H]2CCC[C@H]2C1=O	none (no result: ClpP mod, TDP1 inh, PTAP TSG101 blk, Rango release inh, Rango-impB inh)
Cc1cccc(C)c1NC(=S)NCCSc1ccc(Cl)cc1	ALOX12 inh inconclusive (no result: ClpP mod)
C=CCn1c(SCC(=O)NC(=O)NC)nnc1C1CCCCC1	none (no result: ClpP mod)
Cc1ccc(-c2cc(C(=O)Nc3ccccc3C(N)=O)c3ccccc3n2)o1	Rango release inh inconclusive, Rango-impB inh inconclusive, ALOX12 inh 6.3µM (no result: ClpP mod, TDP1 inh)
Cc1ccc(N/N=C/C=C/c2ccccc2[N+](=O)[O-])c(C)c1	ALOX12 inh 15.8µM (no result: ClpP mod, TDP1 inh, PTAP TSG101 blk, Rango release inh, Rango-impB inh)
Cc1[nH]nc2c1C(c1ccc(F)cc1)C1=C(CC(C)(C)CC1=O)N2 (stereo not drawn)	ClpP mod 25µM
Cc1cccc(NC(=O)c2cc(-c3ccc(C)o3)nc3ccccc23)n1	none (no result: ClpP mod, TDP1 inh, PTAP TSG101 blk, Rango release inh, Rango-impB inh)
C[N+](CCOCc1ccccc1)(CCOCc1ccccc1)CCOCc1ccccc1	ALOX12 inh 17.8µM (no result: ClpP mod, TDP1 inh, PTAP TSG101 blk, Rango release inh, Rango-impB inh)
CO/N=C(\C(=O)O)c1cn2ccsc2n1	ALOX12 inh 2.2µM (no result: ClpP mod, TDP1 inh, PTAP TSG101 blk, Rango release inh, Rango-impB inh)
O=C(CCCN1C(=O)/C(=C\c2ccco2)SC1=S)Nc1ccc(O)cc1C(=O)O	ALOX12 inh 28µM (no result: ClpP mod)
Cc1cc(=O)oc2cc(OCC(O)CN3CCN(c4ccccc4)CC3)ccc12 (stereo not drawn)	ClpP mod 32µM
CC(C)Oc1ccc2c(NC(=O)[C@H]3CCCO3)nn(CC(F)(F)F)c2c1	none (no result: ClpP mod, TDP1 inh, PTAP TSG101 blk, Rango release inh, Rango-impB inh)
NNc1nc2c(F)cc(F)cc2s1	ALOX12 inh 40µM
O=C(/C(=N/N=C/c1ccc(O)c(O)c1)c1ccccc1)c1ccccc1	ALOX12 inh 39.8µM
COC(=O)c1sc(N)c(C#N)c1C	ALOX12 inh 4.5µM (no result: ClpP mod, TDP1 inh, PTAP TSG101 blk, Rango release inh, Rango-impB inh)
CCOC(=O)c1ccc2nc(Nc3nc4ccc(F)cc4s3)sc2c1	ClpP mod 16µM
CCC(=O)Nc1ccc(N2CCOCC2)c(S(=O)(=O)Nc2ccc(Cl)cc2)c1	ALOX12 inh inconclusive
Cc1cc(C)c(NC(=S)NC(=O)c2ccc(-c3ccccc3)cc2)c(C)c1	ALOX12 inh 22µM
O=C(NC(=S)Nc1ccccn1)c1ccccc1	ALOX12 inh inconclusive (no result: TDP1 inh)
CCCCc1cc(=O)oc2cc(OCC(=O)N(CC)CC)ccc12	ClpP mod 28µM
CCOc1ccccc1CN1CC(C(=O)NCc2ccncc2)C2(CCOCC2)C1 (stereo not drawn)	none (no result: ClpP mod, TDP1 inh, PTAP TSG101 blk, Rango release inh, Rango-impB inh)
CCn1cc(C(=O)NCC(C)C)c(=O)c2cc(F)c(N3CCN(C(=O)c4ccco4)CC3)cc21	none (no result: ClpP mod)
COc1ccc(-c2cccc(-c3nc4ccc(Cl)cn4c3NC3CCCCC3)c2)cc1	ClpP mod inconclusive, Rango-impB inh inconclusive, ALOX12 inh 7.1µM
CCC(C)Sc1cccc(-c2nc3ccc(C)cn3c2NCc2ccccc2)c1 (stereo not drawn)	Rango-impB inh inconclusive, ALOX12 inh inconclusive
O=C(Nc1nn[nH]n1)c1cccc(S(=O)(=O)N2CCOCC2)c1	none (no result: ClpP mod, TDP1 inh, PTAP TSG101 blk, Rango release inh, Rango-impB inh)
Cc1ccc(C(=O)N2CC[C@](O)(c3ccccc3)[C@H](N(C)C)C2)s1	none (no result: ClpP mod, TDP1 inh, PTAP TSG101 blk, Rango release inh, Rango-impB inh)
C[C@H](NC(=O)c1ccccn1)C(O)c1nc2ccccc2[nH]1 (stereo partly drawn)	none (no result: ClpP mod, TDP1 inh, PTAP TSG101 blk, Rango release inh, Rango-impB inh)
COc1ccc(S(=O)(=O)N2CCN(CCNC(=O)COc3ccc(C(C)C)cc3)CC2)cc1	ALOX12 inh 35µM (no result: ClpP mod, TDP1 inh, PTAP TSG101 blk, Rango release inh, Rango-impB inh)
